# Measurements reported in PMC7862700, “An all-to-all approach to the identification of sequence-specific readers for epigenetic DNA modifications on cytosine”.
# How the values were obtained:
# Test in all cases: DAPPL (digital affinity profiling via proximity ligation, sequencing); 10 mM Tris-HCl pH 7.5, 50 mM NaCl, 1 mM DTT, 4% glycerol, room temperature, 30 min; GST-TFs on glutathione beads, 16-mer random dsDNA library, 0.1% formaldehyde crosslink after washing; high values mean tight binding
# [1] = target: T1, FLI1 (Homo sapiens, UniProt Q01543 1-452); conditions: protein: recombinant; tags: N-terminal GST; dsDNA, one strand shown
# T1 sequence: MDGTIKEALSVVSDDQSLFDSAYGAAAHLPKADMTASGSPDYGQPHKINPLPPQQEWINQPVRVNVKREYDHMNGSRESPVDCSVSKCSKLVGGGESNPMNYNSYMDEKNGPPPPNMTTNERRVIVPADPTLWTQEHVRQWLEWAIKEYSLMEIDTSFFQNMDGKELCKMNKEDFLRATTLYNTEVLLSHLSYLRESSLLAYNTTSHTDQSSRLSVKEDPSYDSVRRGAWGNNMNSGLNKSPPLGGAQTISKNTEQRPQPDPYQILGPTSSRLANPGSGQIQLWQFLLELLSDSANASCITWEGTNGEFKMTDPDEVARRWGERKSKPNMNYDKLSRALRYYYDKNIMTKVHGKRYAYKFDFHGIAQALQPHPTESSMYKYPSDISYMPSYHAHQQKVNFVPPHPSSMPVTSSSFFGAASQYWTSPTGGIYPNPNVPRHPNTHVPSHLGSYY
# Procedure, shortened: (§1)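 Human transcription factors fused to GST were expressed in yeast, captured on glutathione beads, given DNA barcodes and pooled with a GST-only negative control. Pools were incubated with 200 nmole of a 16-mer random double-stranded DNA library in Tris/NaCl/DTT/glycerol buffer at room temperature for 30 min. They were then washed, crosslinked with 0.1% formaldehyde, proximity-ligated (BsaI/T4 ligase, 1 h, 37 °C), PCR-amplified and sequenced on an Illumina NextSeq500. Binding signal is each 6-mer's read frequency for a factor divided by its frequency for the GST control.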
# [2] = target: T2, ELK1 (Homo sapiens, UniProt P19419 1-428); conditions: protein: recombinant; tags: N-terminal GST; dsDNA, one strand shown
# T2 sequence: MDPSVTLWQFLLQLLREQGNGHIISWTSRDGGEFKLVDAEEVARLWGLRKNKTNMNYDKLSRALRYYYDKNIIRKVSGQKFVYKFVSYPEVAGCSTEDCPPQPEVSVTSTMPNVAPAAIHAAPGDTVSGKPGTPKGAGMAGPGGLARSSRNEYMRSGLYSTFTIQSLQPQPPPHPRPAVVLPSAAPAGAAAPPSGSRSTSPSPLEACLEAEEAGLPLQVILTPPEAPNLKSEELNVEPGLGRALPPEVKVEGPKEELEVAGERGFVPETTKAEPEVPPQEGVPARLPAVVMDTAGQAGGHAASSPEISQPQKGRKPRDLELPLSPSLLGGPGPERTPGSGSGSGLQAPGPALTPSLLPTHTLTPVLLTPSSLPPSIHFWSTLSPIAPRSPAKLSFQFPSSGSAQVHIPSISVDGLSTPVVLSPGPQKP
# Procedure, shortened: as §1
# [3] = target: T3, GABPA (Homo sapiens, UniProt Q06546 1-454); conditions: protein: recombinant; tags: N-terminal GST; dsDNA, one strand shown
# T3 sequence: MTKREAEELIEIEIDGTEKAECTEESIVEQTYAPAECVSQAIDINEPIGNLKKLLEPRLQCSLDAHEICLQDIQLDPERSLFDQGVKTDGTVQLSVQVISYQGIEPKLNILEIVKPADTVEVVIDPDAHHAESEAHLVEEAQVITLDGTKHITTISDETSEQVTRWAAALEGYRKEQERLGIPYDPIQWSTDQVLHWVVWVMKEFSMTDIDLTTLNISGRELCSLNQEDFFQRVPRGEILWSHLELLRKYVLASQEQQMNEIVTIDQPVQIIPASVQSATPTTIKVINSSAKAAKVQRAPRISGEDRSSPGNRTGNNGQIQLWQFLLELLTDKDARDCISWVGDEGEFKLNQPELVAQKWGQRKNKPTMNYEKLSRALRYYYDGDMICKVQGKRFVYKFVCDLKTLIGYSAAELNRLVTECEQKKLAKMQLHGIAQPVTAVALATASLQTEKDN
# Procedure, shortened: as §1
# [4] = target: T4, ERG (Homo sapiens, UniProt P11308 1-479); conditions: protein: recombinant; tags: N-terminal GST; dsDNA, one strand shown
# T4 sequence: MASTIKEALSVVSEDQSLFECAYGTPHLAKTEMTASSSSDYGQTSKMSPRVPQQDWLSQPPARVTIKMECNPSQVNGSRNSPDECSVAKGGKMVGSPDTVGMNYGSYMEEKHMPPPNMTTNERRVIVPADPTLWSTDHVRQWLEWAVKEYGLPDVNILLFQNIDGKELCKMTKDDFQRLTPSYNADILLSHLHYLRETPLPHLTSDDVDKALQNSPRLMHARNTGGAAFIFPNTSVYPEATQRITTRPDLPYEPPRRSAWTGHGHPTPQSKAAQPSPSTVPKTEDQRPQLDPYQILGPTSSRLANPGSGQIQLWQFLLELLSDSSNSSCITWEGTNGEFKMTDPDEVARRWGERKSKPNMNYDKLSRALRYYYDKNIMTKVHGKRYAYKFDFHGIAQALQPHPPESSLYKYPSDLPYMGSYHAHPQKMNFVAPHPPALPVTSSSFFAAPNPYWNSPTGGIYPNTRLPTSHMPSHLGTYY
# Procedure, shortened: as §1
# [5] = target: ELF1 (Homo sapiens, UniProt P32519 1-619); conditions: protein: recombinant; tags: N-terminal GST; dsDNA, one strand shown
# Procedure, shortened: as §1
# [6] = target: T5, EHF (Homo sapiens, UniProt Q9NZC4 1-300); conditions: protein: recombinant; tags: N-terminal GST; dsDNA, one strand shown
# T5 sequence: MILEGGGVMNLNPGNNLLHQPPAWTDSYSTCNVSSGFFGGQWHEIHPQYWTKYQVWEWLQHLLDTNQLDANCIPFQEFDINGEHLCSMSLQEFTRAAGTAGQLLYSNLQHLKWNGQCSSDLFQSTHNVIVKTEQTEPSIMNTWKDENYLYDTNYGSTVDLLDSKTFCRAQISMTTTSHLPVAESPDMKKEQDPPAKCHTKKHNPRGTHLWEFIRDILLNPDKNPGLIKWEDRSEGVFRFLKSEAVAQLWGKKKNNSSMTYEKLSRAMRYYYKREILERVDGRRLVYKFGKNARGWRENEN
# Procedure, shortened: as §1
# [7] = target: SPI1 (Homo sapiens, UniProt P17947 1-270); conditions: protein: recombinant; tags: N-terminal GST; dsDNA, one strand shown
# Procedure, shortened: as §1
# [8] = target: SPIB (Homo sapiens, UniProt Q01892 1-262); conditions: protein: recombinant; tags: N-terminal GST; dsDNA, one strand shown
# Procedure, shortened: as §1
# [9] = target: T6, ELK3 (Homo sapiens, UniProt P41970 1-407); conditions: protein: recombinant; tags: N-terminal GST; dsDNA, one strand shown
# T6 sequence: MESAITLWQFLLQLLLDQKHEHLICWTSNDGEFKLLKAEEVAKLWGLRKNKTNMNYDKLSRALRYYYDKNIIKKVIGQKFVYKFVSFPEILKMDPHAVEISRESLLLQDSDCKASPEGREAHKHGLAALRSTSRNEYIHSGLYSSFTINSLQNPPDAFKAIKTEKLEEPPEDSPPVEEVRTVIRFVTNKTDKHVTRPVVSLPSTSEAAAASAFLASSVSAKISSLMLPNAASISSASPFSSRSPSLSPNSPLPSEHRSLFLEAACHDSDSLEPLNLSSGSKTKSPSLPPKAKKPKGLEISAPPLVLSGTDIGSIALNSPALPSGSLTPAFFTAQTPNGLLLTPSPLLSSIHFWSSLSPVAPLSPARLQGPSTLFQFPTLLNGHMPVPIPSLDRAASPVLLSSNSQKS
# Procedure, shortened: as §1
# [10] = target: T7, FEV (Homo sapiens, UniProt Q99581 1-238); conditions: protein: recombinant; tags: N-terminal GST; dsDNA, one strand shown
# T7 sequence: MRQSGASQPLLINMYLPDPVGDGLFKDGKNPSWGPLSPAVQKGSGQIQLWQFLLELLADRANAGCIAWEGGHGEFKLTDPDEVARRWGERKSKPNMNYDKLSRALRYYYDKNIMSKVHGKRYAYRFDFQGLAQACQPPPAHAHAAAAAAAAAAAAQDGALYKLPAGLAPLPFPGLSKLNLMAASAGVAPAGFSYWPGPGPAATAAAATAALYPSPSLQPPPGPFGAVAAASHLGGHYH
# Procedure, shortened: as §1
# [11] = target: ETV5 (Homo sapiens, UniProt P41161 1-510); conditions: protein: recombinant; tags: N-terminal GST; dsDNA, one strand shown
# Procedure, shortened: as §1
# [12] = target: HSF1 (Homo sapiens, UniProt Q00613 1-529); conditions: protein: recombinant; tags: N-terminal GST; chain copies: 3; dsDNA, one strand shown
# Procedure, shortened: as §1
# [13] = target: T8, SPIC (Homo sapiens, UniProt Q8N5J4 1-248); conditions: protein: recombinant; tags: N-terminal GST; dsDNA, one strand shown
# T8 sequence: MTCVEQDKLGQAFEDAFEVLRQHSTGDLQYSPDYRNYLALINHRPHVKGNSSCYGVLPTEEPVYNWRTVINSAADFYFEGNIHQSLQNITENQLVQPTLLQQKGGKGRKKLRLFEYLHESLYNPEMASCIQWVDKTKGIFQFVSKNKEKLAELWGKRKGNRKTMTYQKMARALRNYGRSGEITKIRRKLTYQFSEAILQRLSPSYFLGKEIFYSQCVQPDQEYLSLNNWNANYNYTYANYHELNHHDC
# Procedure, shortened: as §1
# [14] = target: ELF4 (Homo sapiens, UniProt Q99607 1-663); conditions: protein: recombinant; tags: N-terminal GST; dsDNA, one strand shown
# Procedure, shortened: as §1
# [15] = target: T9, ELK4 (Homo sapiens, UniProt P28324-2 1-405); conditions: protein: recombinant; tags: N-terminal GST; dsDNA, one strand shown
# T9 sequence: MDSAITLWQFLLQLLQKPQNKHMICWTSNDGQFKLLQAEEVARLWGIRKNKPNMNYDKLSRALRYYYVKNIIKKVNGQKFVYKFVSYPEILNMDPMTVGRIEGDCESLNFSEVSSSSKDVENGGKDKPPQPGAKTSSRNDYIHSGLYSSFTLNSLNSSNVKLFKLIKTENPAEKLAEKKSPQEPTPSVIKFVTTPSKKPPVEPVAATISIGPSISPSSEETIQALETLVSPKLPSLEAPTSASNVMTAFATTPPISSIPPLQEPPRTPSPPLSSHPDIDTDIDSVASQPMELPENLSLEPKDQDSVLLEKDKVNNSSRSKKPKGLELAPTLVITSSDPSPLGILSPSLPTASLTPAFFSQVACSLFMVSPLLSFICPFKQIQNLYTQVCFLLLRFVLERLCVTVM
# Procedure, shortened: as §1
# [16] = target: T10, ETV2 (Homo sapiens, UniProt O00321 1-342); conditions: protein: recombinant; tags: N-terminal GST; dsDNA, one strand shown
# T10 sequence: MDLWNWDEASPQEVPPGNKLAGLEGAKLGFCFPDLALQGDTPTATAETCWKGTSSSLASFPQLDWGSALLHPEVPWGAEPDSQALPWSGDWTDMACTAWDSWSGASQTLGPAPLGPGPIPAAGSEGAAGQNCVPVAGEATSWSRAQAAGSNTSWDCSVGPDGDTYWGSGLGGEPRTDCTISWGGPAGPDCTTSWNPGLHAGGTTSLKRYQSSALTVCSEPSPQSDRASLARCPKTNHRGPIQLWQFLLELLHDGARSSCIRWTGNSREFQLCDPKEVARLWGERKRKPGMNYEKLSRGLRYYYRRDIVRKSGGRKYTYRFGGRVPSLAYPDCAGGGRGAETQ
# Procedure, shortened: as §1
# [17] = target: T11, ELF3 (Homo sapiens, UniProt P78545 1-371); conditions: protein: recombinant; tags: N-terminal GST; dsDNA, one strand shown
# T11 sequence: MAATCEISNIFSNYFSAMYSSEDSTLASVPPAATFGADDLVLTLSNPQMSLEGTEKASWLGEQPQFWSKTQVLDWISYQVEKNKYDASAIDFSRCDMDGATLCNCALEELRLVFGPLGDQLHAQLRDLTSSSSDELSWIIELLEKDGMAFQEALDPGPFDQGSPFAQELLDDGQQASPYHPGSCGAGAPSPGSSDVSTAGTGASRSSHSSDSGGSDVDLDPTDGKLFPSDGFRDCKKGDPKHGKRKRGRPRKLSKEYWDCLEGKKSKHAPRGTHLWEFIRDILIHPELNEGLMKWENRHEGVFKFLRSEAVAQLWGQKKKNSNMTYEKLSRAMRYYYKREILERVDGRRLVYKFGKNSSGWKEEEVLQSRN
# Procedure, shortened: as §1
# [18] = target: CRX (Homo sapiens, UniProt O43186 1-299); conditions: protein: recombinant; tags: N-terminal GST; dsDNA, one strand shown
# Procedure, shortened: as §1
# [19] = target: ETV1 (Homo sapiens, UniProt P50549 1-477); conditions: protein: recombinant; tags: N-terminal GST; dsDNA, one strand shown
# Procedure, shortened: as §1
# Chain of SPIB (Q01892 whole entry): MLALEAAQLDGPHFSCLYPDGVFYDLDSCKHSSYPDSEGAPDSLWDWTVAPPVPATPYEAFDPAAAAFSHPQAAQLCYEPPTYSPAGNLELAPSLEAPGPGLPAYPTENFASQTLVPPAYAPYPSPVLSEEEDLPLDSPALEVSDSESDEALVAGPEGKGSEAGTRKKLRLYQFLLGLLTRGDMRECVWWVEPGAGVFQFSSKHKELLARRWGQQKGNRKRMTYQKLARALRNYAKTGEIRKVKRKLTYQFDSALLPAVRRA
# Chain of ETV1 (P50549 whole entry): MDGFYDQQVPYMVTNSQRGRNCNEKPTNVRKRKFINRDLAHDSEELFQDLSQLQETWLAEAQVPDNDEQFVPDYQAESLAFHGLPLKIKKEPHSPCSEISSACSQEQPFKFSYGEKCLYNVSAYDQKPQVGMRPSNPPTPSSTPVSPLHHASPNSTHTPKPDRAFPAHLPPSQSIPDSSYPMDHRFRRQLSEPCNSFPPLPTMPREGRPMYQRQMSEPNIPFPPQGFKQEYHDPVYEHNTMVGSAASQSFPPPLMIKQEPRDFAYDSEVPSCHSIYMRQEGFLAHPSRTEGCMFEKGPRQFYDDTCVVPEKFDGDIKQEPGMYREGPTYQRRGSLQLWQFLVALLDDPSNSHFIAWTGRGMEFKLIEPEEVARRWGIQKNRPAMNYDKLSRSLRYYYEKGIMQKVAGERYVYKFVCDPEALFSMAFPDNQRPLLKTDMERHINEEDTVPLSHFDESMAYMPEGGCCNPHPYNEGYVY
# Chain of ELF4 (Q99607 whole entry): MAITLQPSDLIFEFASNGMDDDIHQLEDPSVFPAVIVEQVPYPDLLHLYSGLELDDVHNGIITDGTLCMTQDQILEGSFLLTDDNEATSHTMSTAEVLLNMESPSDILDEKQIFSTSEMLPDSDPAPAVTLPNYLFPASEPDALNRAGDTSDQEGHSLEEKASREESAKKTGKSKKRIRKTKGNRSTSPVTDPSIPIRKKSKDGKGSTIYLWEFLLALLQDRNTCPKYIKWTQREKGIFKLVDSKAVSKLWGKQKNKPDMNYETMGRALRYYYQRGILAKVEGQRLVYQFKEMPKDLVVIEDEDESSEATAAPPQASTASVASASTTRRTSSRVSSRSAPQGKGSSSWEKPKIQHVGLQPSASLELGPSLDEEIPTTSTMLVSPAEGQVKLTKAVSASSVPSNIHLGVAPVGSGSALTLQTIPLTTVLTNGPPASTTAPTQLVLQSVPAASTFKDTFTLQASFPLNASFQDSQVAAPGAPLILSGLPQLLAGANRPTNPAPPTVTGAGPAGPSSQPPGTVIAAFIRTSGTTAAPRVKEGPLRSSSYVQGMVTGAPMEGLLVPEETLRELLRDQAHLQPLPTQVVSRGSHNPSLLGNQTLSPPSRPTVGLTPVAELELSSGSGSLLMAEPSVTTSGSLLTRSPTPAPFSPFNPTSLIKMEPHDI
# Chain of CRX (O43186 whole entry): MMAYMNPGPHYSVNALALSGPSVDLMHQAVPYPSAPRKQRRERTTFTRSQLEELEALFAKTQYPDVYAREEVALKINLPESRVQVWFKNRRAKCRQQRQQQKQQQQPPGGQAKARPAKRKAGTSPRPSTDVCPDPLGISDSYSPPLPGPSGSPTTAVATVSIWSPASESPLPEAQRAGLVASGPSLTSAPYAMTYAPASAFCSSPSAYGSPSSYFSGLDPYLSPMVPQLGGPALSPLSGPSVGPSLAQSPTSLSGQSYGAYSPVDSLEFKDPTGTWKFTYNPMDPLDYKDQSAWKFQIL
# Chain of ELF1 (P32519 whole entry): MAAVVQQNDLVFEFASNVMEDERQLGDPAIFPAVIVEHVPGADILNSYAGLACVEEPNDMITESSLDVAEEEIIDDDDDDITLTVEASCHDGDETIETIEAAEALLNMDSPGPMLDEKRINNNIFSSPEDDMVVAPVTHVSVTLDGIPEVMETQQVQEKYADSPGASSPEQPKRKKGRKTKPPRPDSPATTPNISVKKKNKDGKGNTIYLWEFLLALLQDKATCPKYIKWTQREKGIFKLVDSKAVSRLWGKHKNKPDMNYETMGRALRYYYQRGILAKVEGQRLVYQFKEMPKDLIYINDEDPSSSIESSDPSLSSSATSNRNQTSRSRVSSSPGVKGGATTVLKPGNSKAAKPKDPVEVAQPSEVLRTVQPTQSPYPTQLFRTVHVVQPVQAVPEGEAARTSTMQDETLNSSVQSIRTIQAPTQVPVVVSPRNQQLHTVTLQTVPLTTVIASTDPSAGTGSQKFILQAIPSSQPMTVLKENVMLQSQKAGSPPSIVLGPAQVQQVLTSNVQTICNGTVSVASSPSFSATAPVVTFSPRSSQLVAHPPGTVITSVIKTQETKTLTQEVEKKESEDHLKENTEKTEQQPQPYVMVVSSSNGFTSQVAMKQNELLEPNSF
# Chain of HSF1 (Q00613 whole entry): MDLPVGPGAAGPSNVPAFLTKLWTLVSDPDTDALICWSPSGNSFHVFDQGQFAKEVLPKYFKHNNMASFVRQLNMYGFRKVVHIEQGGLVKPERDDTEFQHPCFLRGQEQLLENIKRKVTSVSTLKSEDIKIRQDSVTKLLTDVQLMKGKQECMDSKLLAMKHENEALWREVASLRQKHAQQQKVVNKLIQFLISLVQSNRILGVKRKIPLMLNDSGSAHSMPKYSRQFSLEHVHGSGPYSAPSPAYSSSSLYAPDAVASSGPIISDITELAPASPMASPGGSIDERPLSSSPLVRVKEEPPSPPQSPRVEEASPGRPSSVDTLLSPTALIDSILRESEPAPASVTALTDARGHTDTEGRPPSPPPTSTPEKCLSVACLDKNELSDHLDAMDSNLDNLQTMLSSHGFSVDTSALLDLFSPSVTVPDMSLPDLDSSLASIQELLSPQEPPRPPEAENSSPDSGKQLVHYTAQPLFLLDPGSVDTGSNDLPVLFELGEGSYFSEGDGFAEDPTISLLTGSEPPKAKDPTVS
# Chain of ETV5 (P41161 whole entry): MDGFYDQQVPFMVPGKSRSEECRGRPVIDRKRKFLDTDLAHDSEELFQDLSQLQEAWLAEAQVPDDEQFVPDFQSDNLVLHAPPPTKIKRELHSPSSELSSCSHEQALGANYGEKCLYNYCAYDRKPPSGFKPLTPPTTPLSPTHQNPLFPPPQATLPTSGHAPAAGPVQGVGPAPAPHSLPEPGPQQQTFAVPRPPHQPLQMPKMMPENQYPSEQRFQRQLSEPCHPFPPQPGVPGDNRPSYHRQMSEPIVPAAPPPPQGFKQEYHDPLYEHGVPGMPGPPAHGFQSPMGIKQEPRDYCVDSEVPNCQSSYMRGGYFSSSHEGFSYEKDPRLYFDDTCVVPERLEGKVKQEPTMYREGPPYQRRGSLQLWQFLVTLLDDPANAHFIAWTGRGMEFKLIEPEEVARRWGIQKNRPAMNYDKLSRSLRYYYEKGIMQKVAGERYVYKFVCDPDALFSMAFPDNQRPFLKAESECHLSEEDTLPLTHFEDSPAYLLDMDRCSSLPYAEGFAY
sequence,measurement,setting,value
TACCTC,binding signal,[1],"1.25 fold enrichment (6-mer frequency, TF over GST control)"
same,binding signal,[2],"1.29 fold enrichment (6-mer frequency, TF over GST control)"
same,binding signal,[3],"1.33 fold enrichment (6-mer frequency, TF over GST control)"
same,binding signal,[4],"1.19 fold enrichment (6-mer frequency, TF over GST control)"
same,binding signal,[5],"1.25 fold enrichment (6-mer frequency, TF over GST control)"
same,binding signal,[6],"1.2 fold enrichment (6-mer frequency, TF over GST control)"
same,binding signal,[7],"1.27 fold enrichment (6-mer frequency, TF over GST control)"
same,binding signal,[8],"1.21 fold enrichment (6-mer frequency, TF over GST control)"
same,binding signal,[9],"1.27 fold enrichment (6-mer frequency, TF over GST control)"
same,binding signal,[10],"1.22 fold enrichment (6-mer frequency, TF over GST control)"
same,binding signal,[11],"1.14 fold enrichment (6-mer frequency, TF over GST control)"
same,binding signal,[12],"1.07 fold enrichment (6-mer frequency, TF over GST control)"
same,binding signal,[13],"1.4 fold enrichment (6-mer frequency, TF over GST control)"
same,binding signal,[14],"1.21 fold enrichment (6-mer frequency, TF over GST control)"
same,binding signal,[15],"1.36 fold enrichment (6-mer frequency, TF over GST control)"
same,binding signal,[16],"1.24 fold enrichment (6-mer frequency, TF over GST control)"
same,binding signal,[17],"1.27 fold enrichment (6-mer frequency, TF over GST control)"
same,binding signal,[18],"1.19 fold enrichment (6-mer frequency, TF over GST control)"
same,binding signal,[19],"1.29 fold enrichment (6-mer frequency, TF over GST control)"
